# Source: publication PMC7862700, “An all-to-all approach to the identification of sequence-specific readers for epigenetic DNA modifications on cytosine”
# Columns and labels:
# Test in all cases: DAPPL (digital affinity profiling via proximity ligation, sequencing); 10 mM Tris-HCl pH 7.5, 50 mM NaCl, 1 mM DTT, 4% glycerol, room temperature, 30 min; GST-TFs on glutathione beads, 16-mer random dsDNA library, 0.1% formaldehyde crosslink after washing; high values mean tight binding
# Conditions in all cases: protein: recombinant; tags: N-terminal GST; dsDNA, one strand shown
# [1] = target: T1, FEV (Homo sapiens, UniProt Q99581 1-238)
# T1 sequence: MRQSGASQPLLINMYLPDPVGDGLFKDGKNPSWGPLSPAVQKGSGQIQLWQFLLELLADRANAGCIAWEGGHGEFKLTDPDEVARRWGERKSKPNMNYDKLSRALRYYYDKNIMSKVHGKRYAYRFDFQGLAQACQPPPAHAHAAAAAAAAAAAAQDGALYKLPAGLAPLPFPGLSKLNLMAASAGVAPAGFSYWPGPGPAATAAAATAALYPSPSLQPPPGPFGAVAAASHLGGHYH
# Method in brief: (§1)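 Sequencing on an Illumina NextSeq500 followed washing, crosslinking with 0.1% formaldehyde, proximity ligation (BsaI/T4 ligase, 1 h, 37 °C) and PCR amplification of pools that had been incubated for 30 min at room temperature with 200 nmole of a random double-stranded 16-mer DNA library in Tris/NaCl/DTT/glycerol buffer. Each pool held DNA-barcoded human transcription factors, expressed in yeast as GST fusions and captured on glutathione beads, plus a tag-only sample. Binding signal is a hexamer's read frequency for a factor divided by its frequency in the tag-only sample.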
# [2] = target: ETV5 (Homo sapiens, UniProt P41161 1-510)
# Method in brief: as §1
# [3] = target: T2, SPIC (Homo sapiens, UniProt Q8N5J4 1-248)
# T2 sequence: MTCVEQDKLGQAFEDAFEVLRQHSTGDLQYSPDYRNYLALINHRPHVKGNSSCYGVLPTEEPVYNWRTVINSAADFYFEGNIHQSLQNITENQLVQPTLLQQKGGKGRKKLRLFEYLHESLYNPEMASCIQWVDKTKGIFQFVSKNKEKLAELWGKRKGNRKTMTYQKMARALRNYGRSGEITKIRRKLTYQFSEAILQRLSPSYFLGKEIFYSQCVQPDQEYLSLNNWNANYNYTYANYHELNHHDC
# Method in brief: as §1
# [4] = target: ELF4 (Homo sapiens, UniProt Q99607 1-663)
# Method in brief: as §1
# [5] = target: T3, ELK4 (Homo sapiens, UniProt P28324-2 1-405)
# T3 sequence: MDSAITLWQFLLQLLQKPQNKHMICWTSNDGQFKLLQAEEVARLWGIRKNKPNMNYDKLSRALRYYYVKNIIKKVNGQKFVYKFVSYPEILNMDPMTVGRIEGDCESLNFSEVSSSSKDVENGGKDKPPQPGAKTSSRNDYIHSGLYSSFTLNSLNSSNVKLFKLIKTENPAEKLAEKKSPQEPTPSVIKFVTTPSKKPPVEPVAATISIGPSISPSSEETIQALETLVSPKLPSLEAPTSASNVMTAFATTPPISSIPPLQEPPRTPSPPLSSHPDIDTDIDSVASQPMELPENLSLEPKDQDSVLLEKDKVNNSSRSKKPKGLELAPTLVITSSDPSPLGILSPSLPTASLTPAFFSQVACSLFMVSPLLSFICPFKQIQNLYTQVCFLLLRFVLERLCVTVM
# Method in brief: as §1
# [6] = target: T4, ETV2 (Homo sapiens, UniProt O00321 1-342)
# T4 sequence: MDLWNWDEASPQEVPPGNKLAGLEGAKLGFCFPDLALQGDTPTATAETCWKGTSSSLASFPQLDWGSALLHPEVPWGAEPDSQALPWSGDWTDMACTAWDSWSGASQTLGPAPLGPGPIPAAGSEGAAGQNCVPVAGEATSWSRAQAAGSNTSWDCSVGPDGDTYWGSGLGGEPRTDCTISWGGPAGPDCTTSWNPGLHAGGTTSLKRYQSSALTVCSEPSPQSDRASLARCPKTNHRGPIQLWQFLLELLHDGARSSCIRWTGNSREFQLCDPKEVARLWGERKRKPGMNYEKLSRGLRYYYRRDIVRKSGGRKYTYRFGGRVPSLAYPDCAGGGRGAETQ
# Method in brief: as §1
# [7] = target: T5, ELF3 (Homo sapiens, UniProt P78545 1-371)
# T5 sequence: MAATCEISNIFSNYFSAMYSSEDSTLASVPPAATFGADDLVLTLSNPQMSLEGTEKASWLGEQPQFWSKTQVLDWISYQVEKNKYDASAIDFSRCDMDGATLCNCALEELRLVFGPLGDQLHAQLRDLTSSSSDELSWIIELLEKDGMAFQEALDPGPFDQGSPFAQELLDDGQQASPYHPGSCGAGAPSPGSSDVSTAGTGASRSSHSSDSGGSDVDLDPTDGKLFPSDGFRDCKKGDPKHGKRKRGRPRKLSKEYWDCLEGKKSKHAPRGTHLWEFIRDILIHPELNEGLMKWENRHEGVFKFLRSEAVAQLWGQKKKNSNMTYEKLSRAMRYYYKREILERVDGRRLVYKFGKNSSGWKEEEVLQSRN
# Method in brief: as §1
# [8] = target: CRX (Homo sapiens, UniProt O43186 1-299)
# Method in brief: as §1
# [9] = target: ETV1 (Homo sapiens, UniProt P50549 1-477)
# Method in brief: as §1
# [10] = target: T6, ERF (Homo sapiens, UniProt P50548 1-548)
# T6 sequence: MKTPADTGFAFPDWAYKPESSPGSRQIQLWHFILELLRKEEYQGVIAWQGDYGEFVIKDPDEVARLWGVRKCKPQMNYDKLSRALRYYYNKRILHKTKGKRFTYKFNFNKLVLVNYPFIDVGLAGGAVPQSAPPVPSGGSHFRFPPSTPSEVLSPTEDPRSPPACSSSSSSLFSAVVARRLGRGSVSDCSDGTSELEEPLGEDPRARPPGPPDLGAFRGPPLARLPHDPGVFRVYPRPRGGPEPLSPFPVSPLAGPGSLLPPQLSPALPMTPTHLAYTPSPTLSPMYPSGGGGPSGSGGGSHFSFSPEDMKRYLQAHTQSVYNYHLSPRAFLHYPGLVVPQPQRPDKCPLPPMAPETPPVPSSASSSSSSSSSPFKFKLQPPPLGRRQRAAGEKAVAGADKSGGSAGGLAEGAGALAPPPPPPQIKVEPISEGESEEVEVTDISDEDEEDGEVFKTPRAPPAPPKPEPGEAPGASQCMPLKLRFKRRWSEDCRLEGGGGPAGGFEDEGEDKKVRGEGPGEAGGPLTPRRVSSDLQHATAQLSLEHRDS
# Method in brief: as §1
# [11] = target: T7, ETV3L (Homo sapiens, UniProt Q6ZN32 1-361)
# T7 sequence: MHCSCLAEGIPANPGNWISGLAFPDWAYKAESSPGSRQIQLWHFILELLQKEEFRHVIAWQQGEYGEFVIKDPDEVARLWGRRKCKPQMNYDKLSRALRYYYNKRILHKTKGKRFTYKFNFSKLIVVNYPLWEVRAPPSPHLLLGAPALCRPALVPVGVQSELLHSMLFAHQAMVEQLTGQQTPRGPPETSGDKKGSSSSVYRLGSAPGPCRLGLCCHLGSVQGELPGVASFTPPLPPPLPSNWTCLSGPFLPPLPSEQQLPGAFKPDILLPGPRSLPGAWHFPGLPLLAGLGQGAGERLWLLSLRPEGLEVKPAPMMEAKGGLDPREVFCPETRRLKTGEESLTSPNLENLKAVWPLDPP
# Method in brief: as §1
# [12] = target: T8, ETS2 (Homo sapiens, UniProt P15036 1-469)
# T8 sequence: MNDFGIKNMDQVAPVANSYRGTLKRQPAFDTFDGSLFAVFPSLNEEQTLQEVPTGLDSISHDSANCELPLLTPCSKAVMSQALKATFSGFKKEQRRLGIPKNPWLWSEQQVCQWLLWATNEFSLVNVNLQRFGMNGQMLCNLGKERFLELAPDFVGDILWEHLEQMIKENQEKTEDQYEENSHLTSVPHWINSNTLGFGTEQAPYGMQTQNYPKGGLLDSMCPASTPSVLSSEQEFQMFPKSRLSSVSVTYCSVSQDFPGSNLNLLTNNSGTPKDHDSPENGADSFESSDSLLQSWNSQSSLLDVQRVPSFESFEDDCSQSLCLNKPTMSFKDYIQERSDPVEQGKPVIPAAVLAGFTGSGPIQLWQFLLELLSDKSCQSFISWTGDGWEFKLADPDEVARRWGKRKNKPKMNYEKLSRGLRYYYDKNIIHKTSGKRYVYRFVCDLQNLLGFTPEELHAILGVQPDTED
# Method in brief: as §1
# [13] = target: T9, SPDEF (Homo sapiens, UniProt O95238 1-335)
# T9 sequence: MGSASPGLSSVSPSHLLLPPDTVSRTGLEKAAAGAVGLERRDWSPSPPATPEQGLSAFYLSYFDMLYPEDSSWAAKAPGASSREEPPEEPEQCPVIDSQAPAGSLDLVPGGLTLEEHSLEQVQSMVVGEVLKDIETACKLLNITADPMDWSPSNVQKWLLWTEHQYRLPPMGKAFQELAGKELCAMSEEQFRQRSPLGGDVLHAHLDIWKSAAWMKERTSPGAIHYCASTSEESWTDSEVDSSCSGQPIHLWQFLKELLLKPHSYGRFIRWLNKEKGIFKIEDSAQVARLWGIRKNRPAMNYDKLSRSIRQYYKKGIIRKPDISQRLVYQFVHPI
# Method in brief: as §1
# [14] = target: T10, ETV7 (Homo sapiens, UniProt Q9Y603 1-341)
# T10 sequence: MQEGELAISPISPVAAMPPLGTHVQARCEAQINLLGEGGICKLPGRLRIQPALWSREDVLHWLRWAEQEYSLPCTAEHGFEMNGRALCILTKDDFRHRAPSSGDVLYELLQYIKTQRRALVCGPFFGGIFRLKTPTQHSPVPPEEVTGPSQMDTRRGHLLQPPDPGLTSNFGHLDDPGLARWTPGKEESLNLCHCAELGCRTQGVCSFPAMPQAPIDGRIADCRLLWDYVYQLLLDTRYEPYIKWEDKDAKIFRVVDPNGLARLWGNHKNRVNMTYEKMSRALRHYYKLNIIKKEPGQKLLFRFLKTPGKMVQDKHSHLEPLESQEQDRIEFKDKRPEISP
# Method in brief: as §1
# [15] = target: T11, ELF5 (Homo sapiens, UniProt Q9UKW6-2 1-255)
# T11 sequence: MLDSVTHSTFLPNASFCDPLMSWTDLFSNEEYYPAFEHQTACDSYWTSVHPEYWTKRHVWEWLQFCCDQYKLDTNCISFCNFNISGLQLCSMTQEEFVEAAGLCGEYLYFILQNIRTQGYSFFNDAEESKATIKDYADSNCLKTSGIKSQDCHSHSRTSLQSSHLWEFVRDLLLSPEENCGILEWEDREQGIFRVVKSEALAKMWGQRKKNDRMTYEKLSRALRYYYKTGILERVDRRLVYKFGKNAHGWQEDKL
# Method in brief: as §1
# [16] = target: T12, ETV3 (Homo sapiens, UniProt P41162-2 1-143)
# T12 sequence: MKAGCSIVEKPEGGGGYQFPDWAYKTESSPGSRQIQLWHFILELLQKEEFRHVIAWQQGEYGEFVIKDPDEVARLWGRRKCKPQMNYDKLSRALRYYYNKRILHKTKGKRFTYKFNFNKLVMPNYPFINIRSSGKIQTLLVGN
# Method in brief: as §1
# [17] = target: ETV6 (Homo sapiens, UniProt P41212 1-452)
# Method in brief: as §1
# Sequence of ELF4 (Q99607 whole entry): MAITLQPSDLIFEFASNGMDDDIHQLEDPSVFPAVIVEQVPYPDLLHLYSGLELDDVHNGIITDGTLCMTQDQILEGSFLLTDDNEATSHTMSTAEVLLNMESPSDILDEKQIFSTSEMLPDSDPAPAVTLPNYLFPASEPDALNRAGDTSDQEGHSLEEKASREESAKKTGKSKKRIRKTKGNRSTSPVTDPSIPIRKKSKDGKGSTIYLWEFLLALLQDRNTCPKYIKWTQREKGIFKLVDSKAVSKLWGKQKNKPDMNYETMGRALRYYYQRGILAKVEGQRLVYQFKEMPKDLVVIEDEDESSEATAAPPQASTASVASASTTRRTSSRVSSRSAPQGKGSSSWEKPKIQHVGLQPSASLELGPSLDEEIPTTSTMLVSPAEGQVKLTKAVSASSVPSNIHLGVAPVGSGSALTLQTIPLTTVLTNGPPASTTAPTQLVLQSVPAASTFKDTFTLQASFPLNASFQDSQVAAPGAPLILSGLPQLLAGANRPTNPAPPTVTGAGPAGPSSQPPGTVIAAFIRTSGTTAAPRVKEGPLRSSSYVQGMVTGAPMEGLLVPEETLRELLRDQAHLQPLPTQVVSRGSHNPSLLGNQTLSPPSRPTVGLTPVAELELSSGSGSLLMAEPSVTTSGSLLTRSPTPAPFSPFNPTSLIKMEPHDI
# Sequence of ETV6 (P41212 whole entry): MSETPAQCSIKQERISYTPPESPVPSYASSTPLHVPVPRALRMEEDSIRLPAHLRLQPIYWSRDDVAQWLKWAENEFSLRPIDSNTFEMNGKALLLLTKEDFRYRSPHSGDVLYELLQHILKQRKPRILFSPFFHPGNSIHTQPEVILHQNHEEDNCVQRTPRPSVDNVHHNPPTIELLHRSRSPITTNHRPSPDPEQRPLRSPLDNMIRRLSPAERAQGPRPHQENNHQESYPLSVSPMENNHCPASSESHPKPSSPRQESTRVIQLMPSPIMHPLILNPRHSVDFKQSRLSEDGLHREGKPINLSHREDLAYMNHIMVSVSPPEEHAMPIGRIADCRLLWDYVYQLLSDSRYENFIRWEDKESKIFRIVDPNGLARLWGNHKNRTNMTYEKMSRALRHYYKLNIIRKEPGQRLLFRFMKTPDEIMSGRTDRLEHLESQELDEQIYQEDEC
# Sequence of ETV1 (P50549 whole entry): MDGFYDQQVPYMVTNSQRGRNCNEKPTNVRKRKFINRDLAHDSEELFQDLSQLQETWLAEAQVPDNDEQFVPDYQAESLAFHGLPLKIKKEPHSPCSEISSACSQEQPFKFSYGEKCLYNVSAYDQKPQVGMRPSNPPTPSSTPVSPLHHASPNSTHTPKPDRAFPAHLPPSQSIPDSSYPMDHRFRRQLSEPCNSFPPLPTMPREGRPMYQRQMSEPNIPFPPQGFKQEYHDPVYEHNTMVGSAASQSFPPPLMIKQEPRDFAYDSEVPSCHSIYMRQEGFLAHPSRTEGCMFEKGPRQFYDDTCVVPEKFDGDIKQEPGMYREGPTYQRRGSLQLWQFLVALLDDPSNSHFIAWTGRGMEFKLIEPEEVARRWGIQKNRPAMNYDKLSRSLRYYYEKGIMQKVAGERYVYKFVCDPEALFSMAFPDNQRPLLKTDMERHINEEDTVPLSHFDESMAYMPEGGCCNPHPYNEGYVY
# Sequence of ETV5 (P41161 whole entry): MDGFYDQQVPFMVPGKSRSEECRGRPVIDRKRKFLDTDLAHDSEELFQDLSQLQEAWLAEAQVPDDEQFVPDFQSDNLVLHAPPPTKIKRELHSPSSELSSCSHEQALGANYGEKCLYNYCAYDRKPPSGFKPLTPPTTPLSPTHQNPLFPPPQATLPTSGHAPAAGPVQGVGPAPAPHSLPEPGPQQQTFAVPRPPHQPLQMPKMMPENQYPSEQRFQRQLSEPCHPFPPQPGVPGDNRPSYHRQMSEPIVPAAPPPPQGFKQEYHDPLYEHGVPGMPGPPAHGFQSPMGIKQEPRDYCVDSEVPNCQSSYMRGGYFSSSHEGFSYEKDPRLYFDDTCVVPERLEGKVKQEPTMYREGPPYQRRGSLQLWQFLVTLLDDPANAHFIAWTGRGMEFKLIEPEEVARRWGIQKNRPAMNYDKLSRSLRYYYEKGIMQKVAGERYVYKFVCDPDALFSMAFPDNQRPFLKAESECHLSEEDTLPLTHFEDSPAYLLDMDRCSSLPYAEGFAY
# Sequence of CRX (O43186 whole entry): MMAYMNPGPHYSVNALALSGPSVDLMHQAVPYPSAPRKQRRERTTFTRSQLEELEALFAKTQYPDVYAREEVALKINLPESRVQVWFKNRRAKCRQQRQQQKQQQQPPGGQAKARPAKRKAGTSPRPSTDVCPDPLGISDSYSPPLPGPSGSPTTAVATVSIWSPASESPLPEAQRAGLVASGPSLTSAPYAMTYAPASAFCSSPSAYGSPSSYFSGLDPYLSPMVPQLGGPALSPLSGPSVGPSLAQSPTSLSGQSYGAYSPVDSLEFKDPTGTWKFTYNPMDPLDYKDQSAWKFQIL
Sequence,binding signal [1],binding signal [2],binding signal [3],binding signal [4],binding signal [5],binding signal [6],binding signal [7],binding signal [8],binding signal [9],binding signal [10],binding signal [11],binding signal [12],binding signal [13],binding signal [14],binding signal [15],binding signal [16],binding signal [17]
TTGCAG,"1.08 fold enrichment (6-mer frequency, TF over GST control)","1.13 fold enrichment (6-mer frequency, TF over GST control)","1.05 fold enrichment (6-mer frequency, TF over GST control)","1.09 fold enrichment (6-mer frequency, TF over GST control)","1.29 fold enrichment (6-mer frequency, TF over GST control)","1.17 fold enrichment (6-mer frequency, TF over GST control)","1.13 fold enrichment (6-mer frequency, TF over GST control)","1.1 fold enrichment (6-mer frequency, TF over GST control)","1.07 fold enrichment (6-mer frequency, TF over GST control)","1.24 fold enrichment (6-mer frequency, TF over GST control)","1.11 fold enrichment (6-mer frequency, TF over GST control)","1.19 fold enrichment (6-mer frequency, TF over GST control)","1.14 fold enrichment (6-mer frequency, TF over GST control)","1.13 fold enrichment (6-mer frequency, TF over GST control)","1.08 fold enrichment (6-mer frequency, TF over GST control)","1.1 fold enrichment (6-mer frequency, TF over GST control)","1.12 fold enrichment (6-mer frequency, TF over GST control)"
CTACGT,"1.28 fold enrichment (6-mer frequency, TF over GST control)","1.09 fold enrichment (6-mer frequency, TF over GST control)","1.17 fold enrichment (6-mer frequency, TF over GST control)","1.24 fold enrichment (6-mer frequency, TF over GST control)","1.24 fold enrichment (6-mer frequency, TF over GST control)","1.03 fold enrichment (6-mer frequency, TF over GST control)","1.01 fold enrichment (6-mer frequency, TF over GST control)","1.01 fold enrichment (6-mer frequency, TF over GST control)","1.3 fold enrichment (6-mer frequency, TF over GST control)","1.24 fold enrichment (6-mer frequency, TF over GST control)","1.29 fold enrichment (6-mer frequency, TF over GST control)","1.12 fold enrichment (6-mer frequency, TF over GST control)","1.12 fold enrichment (6-mer frequency, TF over GST control)","1.35 fold enrichment (6-mer frequency, TF over GST control)","1.27 fold enrichment (6-mer frequency, TF over GST control)","1.17 fold enrichment (6-mer frequency, TF over GST control)","1.42 fold enrichment (6-mer frequency, TF over GST control)"
